# Screens: PubChem, several laboratories
# HSF1 inhib – HSF1 inhibition. NIH3T3-HGL HSE-luciferase, MG132-induced, luminescence 8 h; stronger effect = lower value. activity change, negative = inhibition, % at 7.5 µM (by protocol). actives 0.77% (n = 300,000);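 active = more than half of replicate wells show activity change below -50%, luminescence cut by over half; inconclusive = some wells, but at most half, below -50%; inactive = no replicate well below -50%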;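 also: luciferase reports HSF-1 transcriptional activity via heat shock element; 0% = median of DMSO wells and -100% = zero luminescence signal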
# HSF-1 act – increases HSF-1 driven luciferase reporter signal; NIH3T3-HGL HSF-1 luciferase reporter, MG132, 8 h; 100% = twice DMSO control signal; activation, % at 9 µM; actives 1.7% (n = 300,000); AID 504408;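 active = mean replicate activation of at least 50% with a set share of replicates each reaching 50%; inconclusive = only one of those two conditions met; inactive = mean below 50% and too few replicates reaching it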;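 also: 0% = median of the neutral control wells and 100% = twice that signal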
# AHR activator – activates the human aryl hydrocarbon receptor; P35869; AHR-responsive luciferase reporter cells, luminescence; activation, % at 5 µM; actives 2.5% (n = 320,000); AID 2796; in the data active = activation above about 47%;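 also: 0% = vehicle wells and 100% = reference agonist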
# Target sequence (P35869 whole entry, looked up): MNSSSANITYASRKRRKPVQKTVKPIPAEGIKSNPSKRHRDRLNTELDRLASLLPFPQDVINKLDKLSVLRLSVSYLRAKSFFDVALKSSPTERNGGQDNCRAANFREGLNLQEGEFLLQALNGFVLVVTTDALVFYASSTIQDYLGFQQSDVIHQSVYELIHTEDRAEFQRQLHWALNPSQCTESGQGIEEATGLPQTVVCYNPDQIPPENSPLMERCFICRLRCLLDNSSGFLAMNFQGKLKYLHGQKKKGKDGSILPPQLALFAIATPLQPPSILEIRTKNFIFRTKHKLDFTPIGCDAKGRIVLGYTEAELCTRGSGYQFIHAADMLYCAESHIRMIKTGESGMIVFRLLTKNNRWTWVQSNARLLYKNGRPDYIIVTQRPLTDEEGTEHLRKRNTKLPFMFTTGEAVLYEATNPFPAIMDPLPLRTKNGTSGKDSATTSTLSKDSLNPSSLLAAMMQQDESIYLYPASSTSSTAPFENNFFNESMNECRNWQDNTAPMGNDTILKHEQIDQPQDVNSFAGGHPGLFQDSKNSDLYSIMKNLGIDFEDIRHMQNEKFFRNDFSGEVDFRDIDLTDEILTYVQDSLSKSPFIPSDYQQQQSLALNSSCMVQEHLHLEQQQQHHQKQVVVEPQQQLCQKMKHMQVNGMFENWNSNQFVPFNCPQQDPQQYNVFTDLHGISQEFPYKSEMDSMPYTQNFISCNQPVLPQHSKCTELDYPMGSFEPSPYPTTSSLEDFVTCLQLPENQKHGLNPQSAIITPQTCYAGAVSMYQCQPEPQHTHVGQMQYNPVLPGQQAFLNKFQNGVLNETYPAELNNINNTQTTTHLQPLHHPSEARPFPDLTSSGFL
# FXN GAA850 act – increases GAA850 frataxin promoter reporter activity. HEK293 lucGAA850 FXN promoter luciferase reporter, 24 h; percent of 10 µM SAHA response. activation, % at 6 µM. actives 0.56% (n = 360,000);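 active = activation above the average of all compounds screened plus 3 SD, cutoff fixed separately per campaign, cut at about 7.5% in these data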;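 also: 0% = DMSO wells and 100% = 10 µM SAHA wells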
# Active calls of the source: *; ? = inconclusive; / = not tested or not shown. Most compounds without a hit are left out; they make up all but 4.6% or so of the library.
SMILES,HSF1 inhib,HSF-1 act,AHR activator,FXN GAA850 act
CCNC(=S)NCCN1CCOCC1,1.8,-2.2,-2.0,-0.4
CCOC(=O)N1CCN(S(=O)(=O)c2cc(OCC)ccc2OCC)CC1,2.0,-16.5,2.5,3.2
Cc1ccccc1NCc1nc2ccccc2n1C,36.7,?,78.5*,5.4
NC(=O)c1ccc(NC(=O)COC(=O)C2(c3ccccc3F)CCCC2)cc1,2.8,-5.1,5.1,1.8
CC(C)c1nc2sc3c(NCc4ccccc4)ncnc3c2c2c1COC(C)(C)C2,1.1,14.9,1.9,0.8
Cn1cnc2cc(NCc3ccc(Cl)cc3)ccc21,63.1,66.4*,55.9*,4.7
CN(CCc1ccccc1)C(=O)c1ccc(NC(=O)Cc2ccc(NC(=O)C3CCN(C(=O)C4CCC4)CC3)cc2)cc1,/,/,/,-0.9
Cc1ccc(CN2C(=O)C(C)Nc3ncnc(N4CCN(c5ccccn5)CC4)c32)cc1 (stereo unspecified),-29.8,-46.0,60.1*,2.1
Cc1cc(C(=O)COC(=O)c2ccccc2O)c(C)n1Cc1cccs1,-89.7*,-90.4,1.5,-18.8
Cc1ccnc(NS(=O)(=O)c2ccc(NC(=O)c3ccccc3F)cc2)n1,-1.4,9.6,58.1*,0.4
CCOC(=O)c1nc(NCc2ccccc2C)c2ccccc2n1,-37.4,-51.3,-0.4,1.6
O=c1oc2ccccc2cc1-c1nc(-c2ccccc2)no1,36.2,62.6*,0.7,2.1
CC(C)CC(=O)Nc1ccc2nn(-c3ccccc3)nc2c1,26.5,60.4*,-6.5,2.3
Cc1ccccc1NC(=O)c1ccc(CN2CCC(Cc3ccccc3)CC2)cc1,-7.8,2.7,1.8,-4.2
CSC(=NC#N)N1CCN(c2ccc(Cl)cc2)CC1,27.3,55.9*,73.4*,3.7
CCCCNC(=O)COC(=O)c1c2c(nc3ccccc13)/C(=C/c1cccs1)CC2,/,/,6.9,-0.4
O=C(CN(C1CCCCC1)S(=O)(=O)c1ccc(F)cc1)NCC1CCCO1 (stereo unspecified),/,/,/,11.8*
CCOc1ccc(C(C)NC(=O)Nc2ccc(F)cc2F)cc1 (stereo unspecified),-2.8,-7.2,0.5,-1.3
C#CCN1C=CC(=O)[C@@H](OC(=O)Nc2ccc(Cl)cc2)[C@H]1c1ccccc1Br,/,/,/,-2.4
Cc1nc2cc(C(=O)N3CCN(C)CC3)ccc2n1C,0.6,16.6,/,1.0
CCCC1(CCC)NC(=O)N(CC(=O)c2cc(C)n(-c3ccc4c(c3)OCO4)c2C)C1=O,-3.2,1.0,9.4,-2.3
COc1ccc(-c2nnc(SC(C)C(=O)Nc3cccc(Cl)c3)o2)cc1 (stereo unspecified),56.2,109.1*,14.9,3.4
O=C(O)C1CC=CCC1C(=O)NCCc1csc(-c2ccccc2)n1 (stereo unspecified),1.9,-6.8,3.2,0.1
COc1cc(Br)cc2cc(C(=O)OC3CCN(C)CC3)c(=O)oc12,-0.1,-19.8,4.3,-3.1
Cc1c(-c2ccc(O)cc2)nc2nc(-c3ccccc3)c(-c3ccccc3)nn12,-7.7,-1.2,-2.1,/
SMILES,HSF1 inhib,HSF-1 act,AHR activator,FXN GAA850 act
N#CC1=C(N)Oc2cc(N)ccc2C1c1ccsc1 (stereo unspecified),-10.3,-6.4,84.3*,2.2
CC(C)(C)C1CCC(=NNc2ccc(S(N)(=O)=O)cc2[N+](=O)[O-])CC1 (stereo unspecified),4.8,4.8,0.9,2.0
CN(Cc1nc(-c2cccnc2)no1)S(=O)(=O)c1ccc2ccccc2c1,1.4,-9.2,4.4,2.8
Cn1cccc1CNC(=O)Nc1ccc(Cl)cc1,5.5,25.1,74.9*,5.4
COc1ccc(-c2nc3cnccn3c2NCc2ccccc2)cc1SC1CCCCC1,12.3,-0.1,50.3*,-2.0
Cc1ccc(C(c2sc3ncnn3c2O)N2CC(C)CC(C)C2)cc1 (stereo unspecified),-58.2*,-66.8,0.6,-0.1
CC(=O)Nc1ccc(C(=O)OCc2ccc(F)cc2)cc1,17.0,5.7,-2.5,0.9
Cc1ccc(O)c(C(=O)c2cnc3c(c2)c(-c2ccc(F)cc2)c(C#N)c(=O)n3C)c1,33.5,63.0*,0.4,-2.5
Cc1nnc2c(NCCc3ccccc3)nc3ccccc3n12,20.5,48.8,16.6,-2.1
CC(C)OCCCNC(=O)c1ccc(NS(C)(=O)=O)cc1,0.2,-2.7,-1.0,0.2
COc1cccc2c1OCC/C2=N\NC(=O)COc1ccccc1C,3.2,13.7,47.9*,1.4
CCc1cccc2c1NC(=O)C21N2CCCC2C(C(=O)c2ccc3ccccc3c2)C12C(=O)Nc1ccccc12 (stereo unspecified),16.3,22.6,12.3,4.1
CCOc1cc(C(=O)Nc2ccc3c(c2)OCO3)ccc1OC(F)F,0.0,8.9,50.6*,4.9
CCCCOC(=O)CCc1c(C)n[nH]c1C,21.8,63.0*,0.1,2.2
CCOC(=O)c1oc2ccccc2c1COC(=O)CNC(=O)c1ccccc1,1.2,-19.2,0.1,1.5
Cc1ccc2[nH]c(=O)c(C3=NN(C(=O)CCC(=O)O)C(c4cccs4)C3)c(-c3ccccc3)c2c1 (stereo unspecified),0.4,12.1,-3.8,-1.4
CCc1ccc2[nH]c(C(=O)Nc3ccc(F)cc3Br)cc2c1,-0.6,10.5,48.6*,1.6
CC(C)Oc1cccc(C(=O)NC(=S)Nc2ccccc2)c1,-60.7*,-67.1,5.3,1.6
COc1ccc(C(=O)CC(=O)C(=O)Nc2cc(Cl)c(OC)cc2OC)cc1,-0.6,6.0,76.8*,-0.1
COc1cc(NC(=O)CN2C(=O)COc3ccc(S(=O)(=O)N4CCCC4)cc32)cc(OC)c1,3.0,8.4,34.4,2.3
Cc1cc(C)cc(NC(=O)COc2ccc3c(C)c(Cc4ccccc4)c(=O)oc3c2)c1,0.2,36.9,2.2,/
Cc1nc(-c2ccccc2)sc1-c1nc(-c2ccncc2)ncc1S(=O)(=O)c1ccccc1,2.8,4.6,53.9*,-0.1
Cc1cc(C)c(NC(=S)N(CCN(C)C)Cc2cccs2)c(C)c1,-1.5,-0.1,-0.9,-1.4
Cc1ccc(C(=O)Nc2nccc(-c3cccs3)n2)cc1,4.6,-7.6,70.8*,3.3
Cn1c(CCC(=O)OCC(=O)Nc2ccc(Oc3ccccc3)cc2)nc(=O)c2ccccc21,17.2,55.3*,-0.7,0.8
SMILES,HSF1 inhib,HSF-1 act,AHR activator,FXN GAA850 act
Cc1ccc(NC(=O)C2C(=O)N(C)c3ccccc32)cc1 (stereo unspecified),-2.5,-1.4,72.6*,1.1
Cc1onc(-c2ccccc2)c1C(=O)N1CCN(S(=O)(=O)c2ccccc2Br)CC1,1.3,5.2,1.4,-0.4
CCCN(CCC)C(=O)CSc1nc2ccsc2c(=O)n1NC(=O)c1ccccc1,-57.4*,-62.6,1.3,1.2
COc1ccc(-c2cc(C(=O)NCc3cccs3)no2)cc1,14.1,22.0,15.1,2.7
O=c1oc2ccccc2c(Nc2ccc(F)cc2)c1[N+](=O)[O-],-0.8,4.8,3.6,1.2
Cc1cccc(N(CC(=O)NCc2ccccc2)C(=O)Cn2nnc(-c3ccc(C)o3)n2)c1,7.4,-3.3,1.2,-0.7
CCOc1cc(C(=O)N=c2sccn2C)cc(Br)c1OC,-0.3,-4.7,54.9*,-1.0
COc1ccc(-c2nc3ccc(C)cn3c2NCc2ccc3c(c2)OCO3)cc1,14.0,60.5*,69.2*,5.3
Cc1cc(NC(=O)c2cccs2)n(-c2ccccc2)n1,-5.3,-10.1,-0.4,0.5
COc1ccc(/C=N/NC(=O)c2cc(-c3ccc4c(c3)OCO4)n[nH]2)cc1OC,3.8,5.7,72.6*,2.3
Cc1ccc(-n2nc(C)c3c2OC(N)=C(C#N)C3c2ccncc2)cc1 (stereo unspecified),17.3,62.1*,17.8,-1.1
